B2AR arrestin – beta2AR (human) beta-arrestin recruitment activity; Potency, µM (titrated, usually from 46.1 µM), inactives show top-dose activation, most hits filed as activators; P07550; AID 492947; 330,000 tested, 0.02% active; beta-arrestin recruitment to beta2AR, cell-based reporter; active = well fitted activation curve with a large enough effect; inconclusive = small, poorly fitted or top-dose-only effect;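 also: potency is read from the fitted curve at half-maximal effect; 0% = DMSO controls and full agonism = EC100 isoproterenol or metaproterenol; nearly all actives have a fitted effect of over 65% in size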
Target sequence (P07550 whole entry, looked up): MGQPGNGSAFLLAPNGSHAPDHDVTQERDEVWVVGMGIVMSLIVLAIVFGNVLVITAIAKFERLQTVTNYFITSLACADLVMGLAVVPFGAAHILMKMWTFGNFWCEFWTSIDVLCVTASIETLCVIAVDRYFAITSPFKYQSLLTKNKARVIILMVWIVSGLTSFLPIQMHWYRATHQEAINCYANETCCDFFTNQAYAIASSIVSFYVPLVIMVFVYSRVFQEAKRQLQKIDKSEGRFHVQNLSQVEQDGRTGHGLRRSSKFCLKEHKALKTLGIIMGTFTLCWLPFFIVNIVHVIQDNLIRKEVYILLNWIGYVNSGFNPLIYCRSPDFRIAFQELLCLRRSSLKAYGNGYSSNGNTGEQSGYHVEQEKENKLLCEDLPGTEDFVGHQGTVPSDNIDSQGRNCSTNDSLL
DRD3 antagonist – D3 dopamine receptor (human) antagonism; max response, negative = inhibition, %; AID 652054; D3R cells, DiscoveRx beta-arrestin luminescence, antagonist mode; stronger effect = lower value; 360,000 tested, 2.5% active; in the data active = max response below about -50%; inconclusive = no clear call, values can overlap the other calls; also: % is scaled to controls: 0 for no effect and ±100 for the full control effect
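Cells expressing the human receptor were seeded at 1500 cells/well, incubated overnight at 37 degrees C in 5% CO2, then exposed to library compounds with dopamine controls for 90 minutes at 37 degrees C before luminescent detection.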
D3 ag – agonists of human D3 dopamine receptor. D3R DiscoveRx beta-arrestin cells, luminescence, 90 min. max activation, %. 410,000 tested, 0.58% active; in the data active = max activation above about 30%; also: 0% is about no effect
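Agonist mode: compounds and dopamine controls were applied to plated cells for 90 min at 37 degrees C after an overnight attachment at 1500 cells/well. Luminescent read-out followed 30 - 60 minutes at room temperature with DiscoveRx detection reagent.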
TSHR antagonist – antagonists of human thyroid stimulating hormone receptor | TSHR-expressing cells, TSH-stimulated cAMP HTRF, 2 h; stronger effect = lower value | P16473 | activity change, negative = inhibition, % at 11.5 µM | AID 504810 | 330,000 tested, 0.2% active;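 active = activity change below a set negative limit, meaning inhibition stronger than a set level, cut at about -70% in these data; inconclusive = activity change between two set negative limits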; also: % is scaled to controls: 0 for no effect and ±100 for the full control effect
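TSHR-expressing cells, 200/well, pre-treated with compound, then stimulated with EC80 TSH (4nM final) for 2 hours at 37 deg C. cAMP measured by competitive HTRF: anti-cAMP cryptate antibody in lysis buffer plus cAMP-d2, read after 30 minutes at room temperature.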
Active calls of the source: *; ? = inconclusive; / = no result given; ! = repeats disagree. The list is not random: actives were taken first. Their share in the collection is about 2.9%.

SMILES | B2AR arrestin | DRD3 antagonist | D3 ag | TSHR antagonist
Cc1c(N/N=C(\C#N)C(=O)c2ccc(Cl)cc2)c(=O)n(-c2ccccc2)n1C | 0% | -80* | -23 | 1
Cc1c(C)c2cccnc2c2ncccc12 | 0% | -103* | -21 | /
CC(Oc1ccccc1)C(=O)NNC(=O)c1ccccn1 (stereo not given) | -1% | 3 | -1 | 4
O=C(O)c1ccc(NC2=C/C(=N/S(=O)(=O)c3cccs3)c3ccccc3C2=O)cc1 | / | -84* | -21 | /
CC(C)Cn1c(SCC(=O)c2c(N)n(C)c(=O)n(C)c2=O)nc2ccccc21 | 0% | 0 | 0 | -3
CCN(CC)c1ccc(C(=C2C=CC(=[N+](CC)CC)C=C2)c2ccccc2)cc1 | / | -105* | -16 | /
COc1ccc(NC(=O)c2nc(C)c(C3(C)CC(c4ccccc4)=NO3)s2)cc1 (stereo not given) | 0% | -12 | -12 | -12
O=C(CN1CCN(c2ccccn2)CC1)Nc1cc(C(F)(F)F)ccc1Cl | 0% | 0 | 6 | -6
CCCOC(C(=O)OC1CCN(C)CC1)(c1ccccc1)c1ccccc1 | / | / | -20 | /
COc1cc(/C=C/CN2CCC(CO)(CC3CCCCO3)CC2)ccc1O (stereo not given) | -1% | -67* | -53 | 0
CS(=O)(=O)N(CC(=O)NCC1CCCO1)c1cc(Cl)cc(Cl)c1 (stereo not given) | -2% | -97* | 2 | -5
O=C(NC1CCCC1)C1CCCN(S(=O)(=O)c2cnc[nH]2)C1 (stereo not given) | -1% | 4 | 2 | 4
COCCNc1oc(-c2ccccc2Cl)nc1S(=O)(=O)c1ccc(C)cc1 | -1% | -11 | -15 | 14
CCN(CC)c1ccc(NS(=O)(=O)c2ccc(-c3coc(C)n3)cc2)c(C)c1 | / | / | 11 | /
CC(=O)Nc1ccc2c(c1)CCc1ccccc1-2 | 0% | 6 | -14 | 10
COc1cc(-c2coc3c(C(=O)NCc4ccccc4)cccc23)ccc1O | / | 7 | 3 | /
O=C/C(=C\Nc1ccc(S(=O)(=O)CCO)cc1)c1nc2cc(Cl)ccc2o1 | -1% | -51* | -24 | -11
O=C(Cn1c(=O)n(-c2ccc(F)c(Cl)c2)c(=O)c2sc3ccccc3c21)NC1CCCC1 | / | / | 4 | /
CCOc1ccc(OCC)c(NC(=O)CCCN2C(=S)NC(C)(C)CC2C)c1 (stereo not given) | 0% | -56* | 0 | 0
COC(=O)c1ccc(NC(=O)CCNS(=O)(=O)c2cccc3nsnc23)cc1 | / | / | 5 | /
CC1CCN(CCCCOc2ccccc2[N+](=O)[O-])CC1 | 0% | -83* | -22 | -11
CC(=O)Nc1nc(C)c(S(N)(=O)=O)s1 | 0% | 8 | 4 | -7
CCN(CC)C(=O)C1=C(C)N(CCCOC)C(=O)C(CC(=O)NC2CC2)C1 (stereo not given) | / | -116* | -17 | /
CCC[C@@H](CN1CCC[C@H]1CN1C(N)=NC[C@H]1CC(C)C)N1C[C@@H](Cc2ccccc2)N(CCc2ccc(Cl)c(Cl)c2)C1=N | 0% | -29 | -23 | -12
CC1CCN(c2ccc3c(c2)S(=O)(=O)c2cccc(C(=O)NC[C@@H]4CCCO4)c2C3=O)CC1 | 0% | 108 | 31* | -13
SMILES | B2AR arrestin | DRD3 antagonist | D3 ag | TSHR antagonist
N#Cc1ccccc1OCCCN1CCC(Cc2ccccc2)CC1 | 0% | -109* | -4 | -6
Cc1ccc(C(=O)NCC(c2ccco2)S(=O)(=O)c2ccc(Cl)cc2)cc1C (stereo not given) | / | / | 8 | /
CC(C)C(=O)N1CCN(c2ccc(NC(=O)c3ccc([N+](=O)[O-])o3)cc2)CC1 | 0% | ? | -7 | -2
COc1ccccc1-c1cc(C(=O)NC(C)C)no1 | 0% | -21 | -12 | -16
COC(=O)c1ccc(Cn2c(=O)cc(C)c3c(C)nn(C)c32)cc1 | / | / | 37* | /
Cc1ccc(CN2CCN(C(=O)c3ccco3)CC2)cc1 | 0% | 0 | 31* | -3
COC(=O)c1ccc(OC)c(Cn2c(=O)n(-c3cccc(Cl)c3)c(=O)c3c4c(sc32)CN(C(C)=O)CC4)c1 | / | / | 4 | /
COc1ccc(NC(=O)c2cnn(-c3ccc(C)cc3)c2-n2cccc2)cc1Cl | / | / | -2 | /
Cc1ccc(N2C(=O)CSC23C(=O)N(CC(=O)NC2CCCCC2)c2ccccc23)cc1C (stereo not given) | / | / | -6 | /
CCCOc1ccccc1C(=O)N1CCCCC1CCN1CCCCC1 (stereo not given) | / | / | 49* | /
CC(C)(C)C(=O)NNC(=O)C1CC1(c1ccccc1)c1ccccc1 (stereo not given) | 0% | 19 | 45* | -2
COc1ccc(OCC(=O)NNC(=S)NC(=O)C2CC2)cc1 | 0% | 7 | 31* | -4
CCOc1ccc(NC(=O)CN2CCc3ccccc3C2)cc1 | -1% | -12 | -7 | 27
Cc1nc2nc(C)n(CCN3CCOCC3)c(=O)c2c(-c2cccc([N+](=O)[O-])c2)c1C(=O)CCCCCCCCCCN1CCC(c2ccccc2)(c2ccccc2)CC1 | / | -93* | -6 | /
CN(C)CC/C=C1/c2ccccc2CSc2ccccc21 | / | / | -21 | /
c1ccc(N2CCN(c3nc(-c4ccccn4)nc4ccccc34)CC2)cc1 | 0% | -82* | -11 | -5
COC(=O)C[C@@H]1CC[C@H](NS(=O)(=O)c2cccc(F)c2)[C@@H](CO)O1 | / | 2 | -1 | /
CN(C(=O)CSc1nc2ccccc2n1Cc1cccc(C(F)(F)F)c1)c1ccccc1 | / | / | -20 | /
Cc1ccc(OCCCCN(C)Cc2ccccc2)c(Br)c1 | -1% | -55* | -16 | 11
COc1ccc(/C=C/C(=O)NC(=S)N2CCN(c3ccccc3OC)CC2)cc1 | -1% | -50* | -16 | 10
CCOC(=O)COc1c(OC)cc(Cl)cc1C1Nc2ccccc2C(=O)N1c1ccccc1 (stereo not given) | 0% | -59* | 0 | 5
CC(=O)Nc1ccc(/C=C/c2ccc3cccc([N+](=O)[O-])c3n2)cc1 | 0% | -21 | -9 | -11
O=C(/C=C/c1cccc([N+](=O)[O-])c1)N1CCN(c2ccccn2)CC1 | 0% | -12 | 4 | 3
COc1ccc(-c2c[n+](CC(=O)c3ccccc3)c3n2CCCCC3)cc1 | 3% | -61* | -22 | -6
COc1ccc(NC(=O)c2ccc3c(c2)CCN3S(C)(=O)=O)cc1 | / | -2 | 5 | /
SMILES | B2AR arrestin | DRD3 antagonist | D3 ag | TSHR antagonist
CC1(C)CC2C1CCC1(O)CC2(C)CCC1N(O)c1ccc(C(=O)NCCO)cn1 (stereo not given) | 0% | 30 | 40* | -7
COc1ccccc1N1CCN(S(=O)(=O)c2c(C)sc3ncn(CC(=O)Nc4ccc(C(C)C)cc4)c(=O)c23)CC1 | / | / | -6 | /
Cc1ccc(Cl)cc1NC1=C/C(=N\S(=O)(=O)c2cccs2)c2ccccc2C1=O | -3% | -108* | -36 | -76*
O=C1CCN(Cc2cccnc2)CCN1[C@H](CO)Cc1ccccc1 | -1% | -67* | -31 | -11
CCOc1ccc(CCNC(=O)c2[nH]c3cc(OC)ccc3c2Sc2ccccc2)cc1OCC | / | / | 2 | /
CCCCN1CC2([N+](=O)[O-])C=CC(=O)C([N+](=O)[O-])(C1)C2CC(=O)c1ccccc1 (stereo not given) | -1% | 14 | 2 | -9
O=C1C=CC(=O)N1c1ccc(OC(F)F)cc1 | 0% | -55* | -20 | 0
Cc1ccc(-c2nc3c(c(SCC(=O)Nc4cccc(C(=O)O)c4)n2)Cc2cccc(C)c2O3)cc1 | 0% | / | / | -4

High-throughput results as filed in PubChem BioAssay.
